According to PMC12136788:
In all, about 24,000 sequences were measured (“enrichment r”: median about 0.99, highest 2% from about 3.7 on). Shown is part of a subset that was picked to be rich in the highest values.

T1: UNK ZnF1-3 (human, UniProt Q9C0B0 31-174)
T1 sequence: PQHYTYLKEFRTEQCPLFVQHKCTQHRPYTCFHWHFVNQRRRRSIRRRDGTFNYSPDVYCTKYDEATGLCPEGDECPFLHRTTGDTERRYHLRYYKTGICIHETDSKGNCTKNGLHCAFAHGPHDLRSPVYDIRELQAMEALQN

B1: chr6:38652254:38652255:-_ENSG00000124767_ENST00000373365|hu_hu|hu_hu_hu_mus_False|58_98 (ssRNA)
RNA: GGGAGUUCUACAGUCCGACGAUCCGAGAACUUCAUAAUGGGAAAAUCAAGCUUCUGCAGGAGGGUCAGUCCAAGAACUCUAGUAUAAAAAUCCAGGGACUUCUUAGGAUCCUUAAUUCUUAGCAUCGUUUGCUGCAGUAGAAACAACAGAGGAUUGAGCAUCA
B2: chr15:37385894:37385895:-_ENSG00000134138_ENST00000382766|hu_mus|motif|central (ssRNA)
RNA: GGGAGUUCUACAGUCCGACGAUCGCUUCCAUCUCUCUCAUCAAUCACGAGGUCAAUGGGCAUUUUUCCCUUCAAACAGCGGAUGUACCGGUGGCAGAAGUUAUCACAUAGUUCGUGGACCUUUUCUAACUCCAGAAGAUGAAACAACAGAGGAUUGAGCAUCA
B3: chr8:29959424:29959425:+_ENSG00000104660_ENST00000321250|hu_hu|FALSE|FALSE (ssRNA)
RNA: GGGAGUUCUACAGUCCGACGAUCGAAGGGCACAUCCAAGCAUCAAAAACAUCAGUCCGAUUGCUCCUCCAAAGGACAAACUAAUCAAAGCUUUGAUGCCUGCCAUGGCGGUGACGUCGCUCCUGGCUCCACGACCCGAGGCGGCAACAGAGGAUUGAGCAUCA
B4: chr13:13598695:13598696:+_ENSMUSG00000005397_ENSMUST00000005532|mus_hu|FALSE|FALSE (ssRNA)
RNA: GGGAGUUCUACAGUCCGACGAUCCACCAAGUCAGUCUCAAAGAGCACCCGGCGCUGCGUGCCGUCCAGCUUCGCCACUUCUAUUCGAUCCAGGUUAGAGUCUGUCCAGAAGAUGUUGCGGCCAAGGUGAUCAACAGCGAUACCCAACAGAGGAUUGAGCAUCA
B5: chrX:73036348:73036349:-_ENSMUSG00000016382_ENSMUST00000114059|mus_mus|FALSE|FALSE (ssRNA)
RNA: GGGAGUUCUACAGUCCGACGAUCUGCGUACUUGGCGUUAUUGUGCUUGUCAUCUUCUGUUAGAUUCCCACUCUUCACAAGGUCAUAGUUAAUGCAGCCUGGUUGGAUGGCGUCAAUUAAAUCCACAACCGCCAAACUGGAGCUCAACAGAGGAUUGAGCAUCA
B6: 70939002_70942968_1374_3pUTR_ENSMUSG00000034761_ENSMUST00000110570|mouse|control|control (ssRNA)
RNA: GGGAGUUCUACAGUCCGACGAUCGCUCCGCUCUGGAAUUCCUGUUUGUUGAUCUAAUGGUAUGACGAAUGAUUGCGUGGGGCUCCAAGUCGUCCUCAUCGCCCUCACUGUAGGGAGCAUGGUUGUCCGGAUUGCUCACCUUGUCAACAGAGGAUUGAGCAUCA
B7: chr8:133807003:133807004:+_ENSG00000129292_ENST00000220847|hu_mus|FALSE|FALSE (ssRNA)
RNA: GGGAGUUCUACAGUCCGACGAUCUUUGUUAAUUGCUUCAAUCUUGGCAGGGUAAUAGCGACAGUCUGUCCAACGAGCCAGUACUUCUUCUCCAGCUUUAAAAUCAAAGAGCUCUUCCUCAUCCUUUAGCCCUUCUUUCCUUAGCAACAGAGGAUUGAGCAUCA
B8: chr9:37357388:37357389:+_ENSG00000147905_ENST00000336755|hu_hu|FALSE|FALSE (ssRNA)
RNA: GGGAGUUCUACAGUCCGACGAUCUUGGACACAGAGAAUUGAGAUCUCCAUGGAUAUUCAGUAACUCUAGGAAUGGCUGAAAUUAAAAAAACAAAACCAAAAACUCACUUUAUUUAAUCAUAGAUAAUAAACACAGUGCCAGAACAACAGAGGAUUGAGCAUCA
B9: chrX:35959125:35959126:+_ENSMUSG00000000355_ENSMUST00000000365|mus_mus|FALSE|FALSE (ssRNA)
RNA: GGGAGUUCUACAGUCCGACGAUCAUUUGCUCCACUGAGUACAAAUUUGAUGGCUCCUUUAUCAACCUGCUGAUGUGGCAAGAUAAAAGGAUAUUUAUGAAGUAAUCUUAAAGUUGGAUAAAAAGGCCCUUCUCUUUGUCUAAACAACAGAGGAUUGAGCAUCA
B10: 49527313_49535755_592_CDS_ENSMUSG00000026764_ENSMUST00000028102|mouse|control|control (ssRNA)
RNA: GGGAGUUCUACAGUCCGACGAUCCAUGGUAUGAGUUUUUCCUGAUGAAGUCUGCCCAUAUGCAAAAAUUGUUCCAUUAUAACCCUCAAGGACAUCUUUGACAAUCUGCUUUGCACAGGCAUUGUAGACCUGCUCCUGGGUUGUCAACAGAGGAUUGAGCAUCA
B11: chr2:5814250:5814251:-_ENSMUSG00000025816_ENSMUST00000102981|mus_hu|mus_mus_mus_hu_True|68_108 (ssRNA)
RNA: GGGAGUUCUACAGUCCGACGAUCUUCCUUUCAGGCUUCUGAAUUUCUGGUAGAACUGCACAGAAUGGUUUAAUAACUUCUAAAAAUUUGAUGCCCAUGGCUGCUGCUGGGGAGGCCCAGGGGGAAACCGCGGCCUCGGCGCUGCAACAGAGGAUUGAGCAUCA
B12: chr2:49628383:49628384:+_ENSMUSG00000026764_ENSMUST00000028102|mus_hu|FALSE|FALSE (ssRNA)
RNA: GGGAGUUCUACAGUCCGACGAUCAUAAGCUUUGCAAAACCUGCCCCACAAGGACCCUUUUAUCAGACCGCAAAUAAUGGUAGAGCAGGUAUAUUGGGCUGGCACUGAUAACAAAAUUAAAGAAUGAAAAAAAUUUAAACAAAUCAACAGAGGAUUGAGCAUCA
B13: chr2:49628351:49628352:+_ENSMUSG00000026764_ENSMUST00000028102|mus_hu|FALSE|FALSE (ssRNA)
RNA: GGGAGUUCUACAGUCCGACGAUCACCGCAAAUAAUGGUAGAGCAGGUAUAUUGGGCUGGCACUGAUAACAAAAUUAAAGAAUGAAAAAAAUUUAAACAAAUGCAAAAUUGCCAUCUUCACAAAAUAAAUACUUCAAUAGAAUUCAACAGAGGAUUGAGCAUCA
B14: 90994690_90994914_4067_CDS_ENSMUSG00000040687_ENSMUST00000111370|mouse|control|control (ssRNA)
RNA: GGGAGUUCUACAGUCCGACGAUCGAGGUACCUGUCGAUCAUUUCCUGAGGACCCUGGUCCAUACCCAUUCCUUCUCUUUCCAACAUUACAGCAUCUAAGAAUGCAUCUUCCCAGAACUGCAUUUGGUCCCAUAAGGUAGAACGCAACAGAGGAUUGAGCAUCA

biological target: T1, UNK ZnF1-3; assay: nsRBNS (natural sequence RNA bind-n-seq); RBNS binding buffer (assumed for nsRBNS): 25 mM Tris pH 7.5, 150 mM KCl, 3 mM MgCl2, 0.01% Triton X-100, 500 ug/ml BSA, 20 U/ml SUPERase-In, 4 C; UNK is unkempt and MSI1 is Musashi-1; names of the RNAs are library labels; protein concentration not given here; high values mean tight binding

| Binder | binding signal |
| --- | --- |
| B1 | 1.47 enrichment R |
| B2 | 0.878 enrichment R |
| B3 | 1.29 enrichment R |
| B4 | 1.36 enrichment R |
| B5 | 0.875 enrichment R |
| B6 | 0.565 enrichment R |
| B7 | 0.906 enrichment R |
| B8 | 1.15 enrichment R |
| B9 | 0.981 enrichment R |
| B10 | 0.621 enrichment R |
| B11 | 1.48 enrichment R |
| B12 | 10 enrichment R |
| B13 | 4.72 enrichment R |
| B14 | 0.917 enrichment R |
